“And” between values parts separate entries of the source, which are not always exact repeats. Equal entries are not always repeated. The whole screen tested about 220,000 compounds, of which about 2,600 (1.2%) were called active. The sample holds actives, similar compounds and a random draw of the others, so the mix is not that of the screen.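 Rule for the calls: active = activation above the mean of all tested compounds plus 3 SD, set per screening run (cut at about 8.8% in these data); inactive = the rest.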
The compounds below were run against Wee1-like protein kinase (Homo sapiens) (UniProt P30291) (assay: Wee1 degradation inhibitors, primary screen, cell-based, HeLa, Wee1K328M-luciferase, luminescence (AID 1321;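 note: cells exposed to compound for 20 h before luminescence read; 0% = DMSO alone and 100% = MG132 at 30 µM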)). Conditions: HeLa Luc-Wee1K328M stability, at 5 µM, hits give high values, 100% = proteasome inhibitor MG132 effect.
For `COc1cc(CC(=O)N/N=C/c2ccccc2)c([N+](=O)[O-])cc1OC`, the reporter increase was 10.2% (active). For `Cc1ccc(NC(=O)CN2CCc3ccccc3C2)cc1`, the reporter increase was 12.7% (active). `CCOC(=O)c1c(/N=C/C2C(=O)CC(C)(C)CC2=O)sc(C)c1C` was tested, and the reporter increase was 12.6% (active). With `NS(=O)(=O)c1ccc(CNC(=O)c2cnccn2)cc1` the reporter increase was 3.73% (inactive). In the case of `CCOC(=O)C1CCN(C(=O)C2CCN(S(=O)(=O)c3c(C)noc3C)CC2)CC1`, the reporter increase was -0.61% (inactive). `COC(=O)c1sc(SC)c(S(=O)(=O)C(C)C)c1N/N=C(\C#N)S(=O)(=O)c1ccccn1` was tested, and the reporter increase was 2.36% (inactive). With `COc1ccc(NC(=O)C2CCC(CNc3c(N4CCCCC4)c(=O)c3=O)CC2)c(OC)c1` (stereo unspecified) the reporter increase was 1.06% (inactive). With `CC(=O)NC(=S)Nc1ccc(NC(=S)NC(=O)c2ccc([N+](=O)[O-])cc2)cc1` the reporter increase was 1.61% (inactive). For `CCOC(=O)N1CCN(c2c(NCCN3CCN(c4ccccc4F)CC3)c(=O)c2=O)CC1`, the reporter increase was -1.76% (inactive). With `COc1ccccc1N1CCN(c2ccc([N+](=O)[O-])nc2)CC1` the reporter increase was 12.9% (active). In the case of `CS(=O)(=O)c1sc(C(=O)NC(=S)Nc2ccc(OC(F)(F)F)cc2)c2c1C=CCC2`, the reporter increase was 3.21% (inactive). With `Cc1ccc(C(=O)N/N=C\c2cc(Br)c(Br)o2)cn1` the reporter increase was 1.9% (inactive). `O=C(Nc1nc2ccc(S(=O)(=O)N3CCCC3)cc2s1)C1CCCO1` (stereo unspecified) was tested, and the reporter increase was -1.26% (inactive). With `O=C(O)c1ccc(/C=N/Nc2nc(N3CCCCC3)nc(N3CCCCC3)n2)cc1` the reporter increase was -2.82% (inactive). For `CCOc1cc(C2C(C(=O)OC)=CN(C3CCCC3)C=C2C(=O)OC)cc(Br)c1O`, the reporter increase was 14.3% (active). With `CCOc1ccc(C2NC(=S)NC3=C2CCc2ccccc23)cc1` (stereo unspecified) the reporter increase was 3.12% (inactive). `Cc1ccc(NC(=O)OCc2cncs2)cc1` was tested, and the reporter increase was 2.2% (inactive). `COc1cc2nc(Cl)nc(NCCO)c2cc1OC` was tested, and the reporter increase was -0.52% (inactive). `CC(C)CNC(=O)CC(NCC(C)C)C(=O)O` (stereo unspecified) was tested, and the reporter increase was -0.85% (inactive). `Cc1ccc2c(C)c(C(=O)N3CCC(N4CCC(C(=O)NC5CC5)CC4)CC3)oc2c1` was tested, and the reporter increase was 7.23% (inactive). For `O=C(Nc1ccccc1)N1CCN(Cc2ccccc2)CC1`, the reporter increase was 4.02% (inactive). With `Cc1cc(O)c(NC(=O)c2ccc(C)c([N+](=O)[O-])c2)cc1C` the reporter increase was 2.32% (inactive). `NC(=S)N/N=C/c1ccc([N+](=O)[O-])cc1` was tested, and the reporter increase was -3.91% (inactive). For `O=C(Cn1cnc2ccccc2c1=O)Nc1cccc(S(=O)(=O)N2CCCCC2)c1`, the reporter increase was -0.22% (inactive). `O=C(Cc1nc2ccccc2[nH]c1=O)c1ccc(Cl)cc1` was tested, and the reporter increase was 3.48% (inactive). With `CSc1nc(-c2ccco2)nn1C(=O)c1ccccc1Cl` the reporter increase was -1.69% (inactive). With `O=C(N/N=C/c1cccc([N+](=O)[O-])c1)c1ccncc1` the reporter increase was 2.44% (inactive). In the case of `O=C(CCNc1n[nH]c(=O)[nH]c1=O)N/N=C\c1ccc(Br)cc1`, the reporter increase was -1.51% (inactive). `O=C(O)Cc1csc(-c2cccc(Oc3ccccc3)c2)n1` was tested, and the reporter increase was 3.33% (inactive) and -2.75% (inactive). In the case of `N#Cc1ccccc1Sc1ccccc1C(=O)OCC(=O)NC1CCCCC1`, the reporter increase was 2.45% (inactive). In the case of `CC(=O)Nc1ccc(S(=O)(=O)Nc2nc(-c3ccc(C(C)(C)C)cc3)cs2)cc1`, the reporter increase was 3.64% (inactive). `C/C(CC(C)C)=N\Oc1nc(C)cc(C)n1` was tested, and the reporter increase was -1.74% (inactive). In the case of `CC(=O)Nc1ccc(-c2csc(NC=C3C(=O)OC(C)(C)OC3=O)n2)cc1`, the reporter increase was 0.77% (inactive). `CCn1c2ccccc2c2cc(NC(=O)COC(=O)c3cc(S(=O)(=O)N4CCCCC4)ccc3Cl)ccc21` was tested, and the reporter increase was 11.6% (active). `CC(=O)c1ccc(NC(=O)C2CC(=O)Nc3nc4ccccc4n32)cc1` (stereo unspecified) was tested, and the reporter increase was 11.6% (active). With `N#Cc1ccc(Oc2ccc(C(F)(F)F)cc2NC(=O)c2ccc(F)cc2)cc1` the reporter increase was 2.35% (inactive). With `Cc1cc(C)c2nc(NC(=O)C3CCCO3)sc2c1` (stereo unspecified) the reporter increase was 9.43% (active). With `Cc1ccccc1NC(=S)NNC(=O)c1cccc(Br)c1` the reporter increase was -1.44% (inactive). In the case of `CC(C)(C)NC(=O)CN(C(=O)c1ccc(Cl)nc1)c1cccc2ccccc12`, the reporter increase was -1.92% (inactive). With `Cc1ccc(S(=O)(=O)NC(=O)Nc2nc(-c3ccc(F)c(F)c3)cs2)cc1` the reporter increase was 7.86% (inactive). For `COc1cc(NC(=O)COc2ccccc2Cl)ccc1NC(=O)C(C)C`, the reporter increase was 9.65% (active). `CCc1ccc[n+](-c2nc([O-])sc2C=O)c1` was tested, and the reporter increase was 10.2% (active). With `c1csc(-c2nnc(COc3ncnc4sccc34)o2)c1` the reporter increase was 1.62% (inactive). For `Cc1nc(-c2ccccc2)sc1-c1nnc(C2CC2)o1`, the reporter increase was -1.78% (inactive). For `CCCCNC(=S)N/N=C1\CCCCc2ccccc21`, the reporter increase was 9.73% (active). For `COc1ccc(-c2nn(C)c(=O)c3ccccc23)cc1CNC(=O)C1CCCCC1`, the reporter increase was 0.26% (inactive). In the case of `Cn1c(CSCC(=O)Nc2ccccc2)nnc1SCc1ccccc1`, the reporter increase was -1.68% (inactive). For `O=P(O)(CN1CCCCCC1)C1Cc2ccccc2C1`, the reporter increase was 2.27% (inactive). For `O=C1C(Cc2ccc(O)cc2)NC(=S)N1Cc1ccccc1` (stereo unspecified), the reporter increase was -2.34% (inactive). For `CN(Cc1nc(-c2cnccn2)no1)Cc1n[nH]c2c1CCCCC2`, the reporter increase was -0.67% (inactive). With `CCOC(=O)C/C(C)=N\Nc1ccc([N+](=O)[O-])cc1[N+](=O)[O-]` the reporter increase was -1.73% (inactive). `O=C(COc1ccccc1Cl)Nc1ccc(C(=O)c2ccc(C(=O)O)cc2)cc1` was tested, and the reporter increase was -1.08% (inactive). `Cn1cc(S(=O)(=O)NC(c2ccccc2)c2ccccc2)c(=O)n(C)c1=O` was tested, and the reporter increase was -2.84% (inactive). For `Cn1nccc1NS(=O)(=O)c1ccc(F)cc1`, the reporter increase was 0.03% (inactive). With `CCCCOc1ccc(CON(C(C)=O)C(C)=O)cc1Cl` the reporter increase was -0.35% (inactive). For `CCN(CC)CCNC(=O)c1ccc(NC(=O)c2c(F)cccc2Cl)cc1`, the reporter increase was 1.18% (inactive). `COc1ccc(O)c(C(=O)c2cnc3onc(C(C)C)c3c2)c1` was tested, and the reporter increase was -2.73% (inactive). In the case of `COc1ccc(F)cc1S(=O)(=O)N1CCCCC1`, the reporter increase was 2.94% (inactive). In the case of `[O-][N+]12CCCCC1CCCC2CO` (stereo unspecified), the reporter increase was -2.55% (inactive). `COC(=O)c1c(C)oc(C)c1S(=O)(=O)Nc1ccc(C(C)C)cc1` was tested, and the reporter increase was -0.82% (inactive). `O=C(CC1CCCCC1)NCc1ccco1` was tested, and the reporter increase was 0.37% (inactive). With `Cc1cccc(NC(=O)Nc2ccc3c(c2)OCO3)n1` the reporter increase was 5.09% (inactive). With `Cc1ccsc1/C=N/n1c(=S)[nH]nc(C)c1=O` the reporter increase was 11.5% (active). With `CC(=O)N(CCCN(C)C)c1nc2ccc(C)cc2s1` the reporter increase was 1.87% (inactive). In the case of `CCC(=O)Nc1cccc(NC(=O)c2cccnc2)c1`, the reporter increase was 14.3% (active). With `COc1ccccc1C(=O)n1nc(-c2ccccc2)nc1N` the reporter increase was 0.74% (inactive). For `O=C(CCl)Nc1ccc(Sc2ccc(NC(=O)CCl)cc2)cc1`, the reporter increase was -0.49% (inactive). For `CN1CCN(C(c2cc3cc4c(cc3[nH]c2=O)OCCO4)c2nnnn2C2CCCC2)CC1` (stereo unspecified), the reporter increase was 11.8% (active). `O=C(COC(=O)c1cc(S(=O)(=O)N2CCCCC2)ccc1Cl)NCc1ccco1` was tested, and the reporter increase was 5.36% (inactive). In the case of `CN1CCN(c2cc3c(cc2F)c(=O)c(C(=O)O)cn3CCF)CC1`, the reporter increase was -0.92% (inactive). `O=C(Nc1ccccc1N1CCOCC1)c1csc2c1CCCC2` was tested, and the reporter increase was -0.73% (inactive). In the case of `O=C(O)CCCCc1nc2ccccc2s1`, the reporter increase was 1.81% (inactive). With `CN1C(=O)/C(=C/C=C2\SCCN2C)OC1=S` the reporter increase was 9.67% (active). `O=C(NNC(=O)c1cc2c(s1)CCCC2)c1ccccc1` was tested, and the reporter increase was 4.34% (inactive). With `CCOC(=O)c1c(C)oc2cc(Br)c(OCC(N)=O)cc12` the reporter increase was 8.52% (inactive). For `COc1cc(OC)cc(/C(N)=N/O)c1`, the reporter increase was 5.93% (inactive). With `COCCN(Cc1cc2cc3c(cc2nc1Cl)OCO3)C(=O)c1cccc(C)c1` the reporter increase was -2.99% (inactive). `Cc1c(Br)c([N+](=O)[O-])nn1CC(=O)N1CCN(Cc2ccccc2)CC1` was tested, and the reporter increase was 9.26% (active). For `Cc1cc(=O)oc2cc(OCCC[n+]3ccccc3)ccc12`, the reporter increase was -1.76% (inactive). With `CCCOC(=O)c1cc2ccccc2oc1=O` the reporter increase was -1.59% (inactive). With `OCCN1CCN(C(=S)c2ccc(-c3ccccc3)cc2)CC1` the reporter increase was -3.59% (inactive). For `Cc1ncn2cc(-c3ccc(Cl)cc3Cl)[nH]c(=O)c12`, the reporter increase was -1.11% (inactive). For `Cc1cccc(C(=O)c2cccc(C)c2)c1`, the reporter increase was -0.47% (inactive). `Cc1cc(C)c2c(-n3cccc3)c(NC(=O)OCc3ccccc3)sc2n1` was tested, and the reporter increase was -2.38% (inactive). In the case of `COc1ccc(Nc2ncc(C(=O)N3CCN(c4ccccc4OC)CC3)c3ccccc23)cc1`, the reporter increase was 8.82% (active). For `COCCCNC(=O)C1CCN(c2ccc(N3CCOCC3)nn2)CC1`, the reporter increase was -2.62% (inactive). For `CCn1c(C(C)C)n[nH]c1=S`, the reporter increase was 18.6% (active). In the case of `Cc1cc(C)nc(S/C=C/C(=O)c2ccccc2)n1`, the reporter increase was 1.73% (inactive). In the case of `O=[N+]([O-])/C=C1\CCCCCN1`, the reporter increase was -2.66% (inactive). With `CN1CCN(CC(=O)Nc2sc3c(c2C#N)CCC(C(C)(C)C)C3)CC1` (stereo unspecified) the reporter increase was 16.5% (active). For `COCCCNC(=S)NC(=O)c1ccccc1`, the reporter increase was 1.37% (inactive). `Cc1nnc2n1N=C(c1ccc3c(c1)NC(=O)CO3)CS2` was tested, and the reporter increase was -1.74% (inactive). For `Oc1ccccc1/C=N/n1c(-c2cccs2)n[nH]c1=S`, the reporter increase was -3.64% (inactive). For `COc1ccc(-c2csc(NC3OC(=O)c4ccccc43)n2)cc1` (stereo unspecified), the reporter increase was 1.6% (inactive). For `C=CCOc1ccc(Cl)cc1CNCCCN1CCOCC1`, the reporter increase was -1.69% (inactive). For `CC(=O)NCc1ccc(S(=O)(=O)NC2CCN(Cc3ccccc3)CC2)cc1`, the reporter increase was 0.4% (inactive).
